# Results published in the OligoGym collection.
# Assays:
# Assay in all cases: pooled miR-30 sensor sort-seq; sequence = guide strand
# Conditions in all cases: shRNA
# [1] = target: C7orf11
# [2] = target: C7orf47
# [3] = target: C7orf69
# [4] = target: C8B
# [5] = target: C6orf58
# [6] = target: CA8
# [7] = target: CA4
# [8] = target: CADM4
# [9] = target: CAPNS2
# [10] = target: CBL
# [11] = target: CBR1
# [12] = target: CBWD1
# [13] = target: CCDC102B
# [14] = target: CCDC56
# [15] = target: CD180
# [16] = target: CD320
# [17] = target: CDC23
# [18] = target: CDH2
# [19] = target: CDK9
# [20] = target: CDKL2
# Also: reference of the scale not given here.
sequence,measurement,setting,value
TTCTTTTTTCTCTAACACGCCC,sensor-assay potency score (higher = more potent),[1],-0.504
AAGATGGTCATGTCTGGCCCAG,sensor-assay potency score (higher = more potent),[2],-1.42
TTTCTGGGTCACACAAGATGGT,sensor-assay potency score (higher = more potent),[2],-1.07
TCCAACTCATTAGACATTCTTT,sensor-assay potency score (higher = more potent),[1],-1.12
TTGAGTATTGCTGTATTGTTGG,sensor-assay potency score (higher = more potent),[1],-0.097
TTTTTCTCTAACACGCCCTGAT,sensor-assay potency score (higher = more potent),[1],0.0567
TCTAATATCAACAATACCTGAT,sensor-assay potency score (higher = more potent),[1],0.0324
TTTTTTCTCTAACACGCCCTGA,sensor-assay potency score (higher = more potent),[1],-0.403
TTTCCATCCATGACCAACTTTT,sensor-assay potency score (higher = more potent),[3],-0.995
TTACACACCTTCCTGTCTGTGC,sensor-assay potency score (higher = more potent),[4],0.539
AAAACTTGTAGAGAAGTCCAGA,sensor-assay potency score (higher = more potent),[3],-0.425
TAGTTTAACACAAAAATACGAA,sensor-assay potency score (higher = more potent),[2],-0.764
ATTCATAAAATAGCGTTTCTGG,sensor-assay potency score (higher = more potent),[2],-0.587
TTCAGCTCTCCTATCCGTGCAA,sensor-assay potency score (higher = more potent),[3],0.252
TTGGCTTATATCCACTACAGAT,sensor-assay potency score (higher = more potent),[1],-1.16
TTGTAGAGAAGTCCAGAGTTAA,sensor-assay potency score (higher = more potent),[3],-1.47
TAGCGTTTCTGGGTCACACAAG,sensor-assay potency score (higher = more potent),[2],-0.834
AAGTCCAGAGTTAAGAACCAGC,sensor-assay potency score (higher = more potent),[3],-0.81
TTCTGGGTCACACAAGATGGTC,sensor-assay potency score (higher = more potent),[2],-1.8
TTATATGATCTAATCAAGGTTG,sensor-assay potency score (higher = more potent),[5],-0.152
TTATATCCACTACAGATACTGG,sensor-assay potency score (higher = more potent),[1],-1.05
TAATTATCCAATCAAAGTCATC,sensor-assay potency score (higher = more potent),[1],-1.65
TTTGAGGATAAACTGAAGGTGC,sensor-assay potency score (higher = more potent),[6],-0.117
TCCAGCAACATCATCACTGAGT,sensor-assay potency score (higher = more potent),[7],-1.67
TTGACTGGCACCAAGCAGGGGT,sensor-assay potency score (higher = more potent),[7],-0.145
TGCAACTATGAATCCTAGCAGC,sensor-assay potency score (higher = more potent),[6],-0.939
TGTCGTAGTACAGCTTCTGAGA,sensor-assay potency score (higher = more potent),[7],-0.691
TTGACTTCAGGATAACCTGAAT,sensor-assay potency score (higher = more potent),[6],-1.18
TATCGGAATAATATCCAGGTGA,sensor-assay potency score (higher = more potent),[6],-0.367
TTAGGTTAATAGGAGACTGGTA,sensor-assay potency score (higher = more potent),[6],-0.274
TTTCTCATGTACTATGTGCATC,sensor-assay potency score (higher = more potent),[7],-0.994
TTTGCTTCTTATCGTAGCCAGA,sensor-assay potency score (higher = more potent),[7],-0.836
TTAACATGTGTCCTCAGCCTTC,sensor-assay potency score (higher = more potent),[6],-1.15
TTTGACTTCAGGATAACCTGAA,sensor-assay potency score (higher = more potent),[6],0.794
AAATTCTTCTATCTGTAGCTGG,sensor-assay potency score (higher = more potent),[6],0.0203
TCGTAGTGCTCATCTCAGGTTT,sensor-assay potency score (higher = more potent),[7],-0.761
TTTCTTTGGAATATACAGCCAT,sensor-assay potency score (higher = more potent),[6],0.203
TTATTTTGGACAGTCCACGTTT,sensor-assay potency score (higher = more potent),[7],-0.237
TAACCTGAATGGTATGTCCATC,sensor-assay potency score (higher = more potent),[6],-1.33
TTGAACCTCGTAGCACCAGTGT,sensor-assay potency score (higher = more potent),[7],-1.16
TATCTGAACAAACAGAGCAATG,sensor-assay potency score (higher = more potent),[6],-1.69
TTGCTTCTTATCGTAGCCAGAG,sensor-assay potency score (higher = more potent),[7],-0.919
TTCGAAATTCTTCTATCTGTAG,sensor-assay potency score (higher = more potent),[6],-0.338
TTTTTGTCCACCTTTGCCTTGG,sensor-assay potency score (higher = more potent),[7],-0.0193
TTCATATTAATAACAACTCTGG,sensor-assay potency score (higher = more potent),[6],-0.115
TTATATGGCAAGTCGGACCAGT,sensor-assay potency score (higher = more potent),[7],0.112
TAGATGAAGACAAACAACGCAG,sensor-assay potency score (higher = more potent),[6],0.00396
AAAAGCTTTGAAATTAACCGTG,sensor-assay potency score (higher = more potent),[6],-0.175
TTCTCTGTGAAGCTGAATGGGC,sensor-assay potency score (higher = more potent),[7],-0.889
AAAGCTTTGAAATTAACCGTGT,sensor-assay potency score (higher = more potent),[6],0.986
TTGTCGTAGTACAGCTTCTGAG,sensor-assay potency score (higher = more potent),[7],-1.18
TTGTTCTCCAGCAACATCATCA,sensor-assay potency score (higher = more potent),[7],-1.13
TTCTTCTATCTGTAGCTGGGAT,sensor-assay potency score (higher = more potent),[6],-0.262
TCACTGTCTGTTCCTTGTCGTA,sensor-assay potency score (higher = more potent),[7],-1.4
ATTAGCATCAGGAAACACCAGA,sensor-assay potency score (higher = more potent),[6],-0.642
TTGGTGACTTCACAGTCTCGGC,sensor-assay potency score (higher = more potent),[6],-0.936
TTCTTTGGAATATACAGCCATT,sensor-assay potency score (higher = more potent),[6],-0.749
TTGTCCACCTTTGCCTTGGTGG,sensor-assay potency score (higher = more potent),[7],-0.751
TTCTCATCGCAGGTCGGTGTGG,sensor-assay potency score (higher = more potent),[7],-1.28
ATGTACTATGTGCATCTCCATG,sensor-assay potency score (higher = more potent),[7],-2
AATTCTTCTATCTGTAGCTGGG,sensor-assay potency score (higher = more potent),[6],-0.112
TCGTAGTACAGCTTCTGAGAGA,sensor-assay potency score (higher = more potent),[7],-0.918
TAACACATGATATATATTCATA,sensor-assay potency score (higher = more potent),[6],-0.982
TATAGGACCATTGTCTTCCTCC,sensor-assay potency score (higher = more potent),[6],-0.229
TTTGCTGGTTCCTTGCAGCTGG,sensor-assay potency score (higher = more potent),[8],0.149
TATGATCAGAAACACCAGCAGC,sensor-assay potency score (higher = more potent),[8],-1.06
TCTATCTCTATCCAGAGACTTG,sensor-assay potency score (higher = more potent),[9],-1.33
TTGGGTTCTGACACAACCGCAC,sensor-assay potency score (higher = more potent),[10],0.227
TGAGGGAACACATACTCGCTGC,sensor-assay potency score (higher = more potent),[10],-0.456
TTAGTAGTACATTAGTGAGTGC,sensor-assay potency score (higher = more potent),[11],-0.244
TATGACATTGTAAATGCCCTTT,sensor-assay potency score (higher = more potent),[11],-0.242
TTTTCATCGTCACTTCAGCTTG,sensor-assay potency score (higher = more potent),[11],-0.702
TTGTTTTCATCGTCACTTCAGC,sensor-assay potency score (higher = more potent),[11],-0.315
TTTGTTTTCATCGTCACTTCAG,sensor-assay potency score (higher = more potent),[11],0.571
TTTGGGTTCTGACACAACCGCA,sensor-assay potency score (higher = more potent),[10],-1.29
TTCTGTGCACACATCTCGGGTA,sensor-assay potency score (higher = more potent),[11],0.677
TTATTAGAGGGAGTAATTCTGT,sensor-assay potency score (higher = more potent),[11],-0.254
TTGCTTAGTTTTCTTCATCAAA,sensor-assay potency score (higher = more potent),[10],-1.12
TTACGTAGTCAACTGAGTGCGT,sensor-assay potency score (higher = more potent),[11],0.669
TCATCGTCACTTCAGCTTGAAT,sensor-assay potency score (higher = more potent),[11],-1.32
TTATTGTGAGGGATTGTCTGGA,sensor-assay potency score (higher = more potent),[10],0.335
ATCTTGACAAGATAGTACGGAG,sensor-assay potency score (higher = more potent),[10],-1.09
TTCAGAGTTGATTCTCCGCGGG,sensor-assay potency score (higher = more potent),[10],-0.689
TCACCATCCAGAGACAACCAGC,sensor-assay potency score (higher = more potent),[10],-1.24
TACAGCTATCAATCTGCTGGTC,sensor-assay potency score (higher = more potent),[10],-0.313
TGTTGTAGGATCACCATCCAGA,sensor-assay potency score (higher = more potent),[10],0.05
TTATACATTGCTTCATACGTAC,sensor-assay potency score (higher = more potent),[10],-0.141
ATTCTGTGCACACATCTCGGGT,sensor-assay potency score (higher = more potent),[11],-0.951
TTCCTGAGCAAAGAGGACCAGG,sensor-assay potency score (higher = more potent),[10],-0.903
TAATTCTGTGCACACATCTCGG,sensor-assay potency score (higher = more potent),[11],-0.638
ATACGTACAGCTATCAATCTGC,sensor-assay potency score (higher = more potent),[10],0.514
TCAGTGATGGTCTCACTGCGGA,sensor-assay potency score (higher = more potent),[11],-1.01
TCTCTGAAACAAATTGTCCATG,sensor-assay potency score (higher = more potent),[11],-1.29
TTGTCTAGTAGCTTCATTGATA,sensor-assay potency score (higher = more potent),[12],-0.639
TATCTTGACAAGATAGTACGGA,sensor-assay potency score (higher = more potent),[10],0.0663
ATCGTCGATGTCCAGCTGGTGG,sensor-assay potency score (higher = more potent),[11],-1.35
TTGAATATGAAAGGGTGTGGGA,sensor-assay potency score (higher = more potent),[11],0.163
TTCAGCTTGAATATGAAAGGGT,sensor-assay potency score (higher = more potent),[11],0.264
TCTGTGCACACATCTCGGGTAC,sensor-assay potency score (higher = more potent),[11],-0.133
TAAGAGATCATTTTTTTTCTTA,sensor-assay potency score (higher = more potent),[11],0.534
TATTAGAGGGAGTAATTCTGTG,sensor-assay potency score (higher = more potent),[11],-0.602
TAGTACATTAGTGAGTGCTAAT,sensor-assay potency score (higher = more potent),[11],-1.35
TTCTCTGAAACAAATTGTCCAT,sensor-assay potency score (higher = more potent),[11],-0.572
AATTCTGTGCACACATCTCGGG,sensor-assay potency score (higher = more potent),[11],-0.452
TTCAGGAGGATCTTGTCCCCTT,sensor-assay potency score (higher = more potent),[11],-0.643
AAATTCTCCATAAACACCCTAA,sensor-assay potency score (higher = more potent),[10],-0.0479
TCAATTAGTAGTACATTAGTGA,sensor-assay potency score (higher = more potent),[11],0.828
TTGCATTTCATCATTATGTTGA,sensor-assay potency score (higher = more potent),[13],0.234
ACCATAAATAGCCAACACCAGG,sensor-assay potency score (higher = more potent),[14],-2.43
TCGTCTTCTAGCTCATCTAGGA,sensor-assay potency score (higher = more potent),[14],-0.614
TAGAGATGTAGTGTATAGCATT,sensor-assay potency score (higher = more potent),[15],-1.05
TTGCGCAGTTTCTTGTCAGTTC,sensor-assay potency score (higher = more potent),[16],-0.101
TCTGTTCTGACAGCAGCAGGGA,sensor-assay potency score (higher = more potent),[16],-0.673
TTTATTAAAACAGACCAGCTTG,sensor-assay potency score (higher = more potent),[17],-0.155
TTTTTATCTCTATCAGACCTGA,sensor-assay potency score (higher = more potent),[18],-0.29
TTGACCACATTCTCGTGTTTTA,sensor-assay potency score (higher = more potent),[19],-0.499
TCAAGTTGACCACATTCTCGTG,sensor-assay potency score (higher = more potent),[19],-0.846
ATCTCTGCCATGATGCACCCAG,sensor-assay potency score (higher = more potent),[19],-0.791
TAGAAGCTGAAGGATCTTGATC,sensor-assay potency score (higher = more potent),[19],-0.488
TTAGATAAAGAAACATTTCTGG,sensor-assay potency score (higher = more potent),[20],0.295
